We go through 27 compounds from PubChem BioAssay (NCATS).

Records with an inconclusive call do not appear. Unmarked numbers belong to inactive results. Active and inactive are the calls of the source. Unless noted, the call rests on the fitted dose curve; in most records, active means well fitted curve in the direction sought with a large enough effect; inconclusive means small, poorly fitted or top-dose-only effect, or another doubt; inactive means no such curve, though single readings can be large; an effect the other way counts as inactive or inconclusive.

Experiment [1] in a line: qHTS for Inhibitors of Plasmodium falciparum (DD2) proliferation (AID 504314). Further: potency means the concentration at half of the fitted maximal effect.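 On activity, negative = inhibition: parasite DNA measured by SYBR Green fluorescence after red cell lysis; plate controls were DMSO vehicle for no effect and artemisinin wells for full effect.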 The method in brief: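 Erythrocytes infected with P. falciparum Dd2 (0.3% parasitemia, 2.5% hematocrit) exposed to compound 72 h at 37C, 5% CO2. Parasite DNA quantified by SYBR Green fluorescence after saponin/Triton lysis overnight; normalized to 0.29 uM artemisinin and DMSO.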
In general terms: In qHTS, concentration-response curves come from the screen itself.

The nature of experiment [2]: qHTS for Inhibitors of Plasmodium falciparum (GB4) proliferation (AID 504315). Further: nearly all actives have a fitted effect of over 50% in size. Further: potency means the concentration at half of the fitted maximal effect. The method, boiled down: (§1)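 Erythrocytes infected with P. falciparum line (0.3% parasitemia, 2.5% hematocrit final) incubated with compounds 72 h at 37 °C, 5% CO2; SYBR Green lysis buffer added, fluorescence read next day. Normalized to 0.29 uM artemisinin and DMSO.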
A short description of experiment [3]: qHTS for Inhibitors of Plasmodium falciparum (HB3) proliferation (AID 504318). Further: nearly all actives have a fitted effect of over 60% in size. Further: potency means the concentration at half of the fitted maximal effect. The method in brief:
as §1

A short description of experiment [4]: qHTS for Inhibitors of Plasmodium falciparum (CP250) proliferation (AID 504320).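 Further: plate controls were DMSO vehicle for no effect and 0.29 µM artemisinin control for full effect.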 The method in brief: as §1
Experiment [5] deals with Atrial natriuretic peptide receptor 1 (Homo sapiens) (UniProt P16066). Put plainly: Natriuretic polypeptide receptor (hNpr1) antagonism - Pilot CMLD screen (AID 1347052; calls by dose curve;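 further: HEK293 cells with hNpr1 stimulated by hNppA peptide at 0.1 nM; cGMP level read as GloSensor luciferase luminescence after agonist stimulation; series mostly up to about 9.2 µM; on the % scale 0 is the no-effect control and ±100 the full control effect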).
Atrial natriuretic peptide receptor 1 (Homo sapiens), sequence (P16066 whole entry, looked up): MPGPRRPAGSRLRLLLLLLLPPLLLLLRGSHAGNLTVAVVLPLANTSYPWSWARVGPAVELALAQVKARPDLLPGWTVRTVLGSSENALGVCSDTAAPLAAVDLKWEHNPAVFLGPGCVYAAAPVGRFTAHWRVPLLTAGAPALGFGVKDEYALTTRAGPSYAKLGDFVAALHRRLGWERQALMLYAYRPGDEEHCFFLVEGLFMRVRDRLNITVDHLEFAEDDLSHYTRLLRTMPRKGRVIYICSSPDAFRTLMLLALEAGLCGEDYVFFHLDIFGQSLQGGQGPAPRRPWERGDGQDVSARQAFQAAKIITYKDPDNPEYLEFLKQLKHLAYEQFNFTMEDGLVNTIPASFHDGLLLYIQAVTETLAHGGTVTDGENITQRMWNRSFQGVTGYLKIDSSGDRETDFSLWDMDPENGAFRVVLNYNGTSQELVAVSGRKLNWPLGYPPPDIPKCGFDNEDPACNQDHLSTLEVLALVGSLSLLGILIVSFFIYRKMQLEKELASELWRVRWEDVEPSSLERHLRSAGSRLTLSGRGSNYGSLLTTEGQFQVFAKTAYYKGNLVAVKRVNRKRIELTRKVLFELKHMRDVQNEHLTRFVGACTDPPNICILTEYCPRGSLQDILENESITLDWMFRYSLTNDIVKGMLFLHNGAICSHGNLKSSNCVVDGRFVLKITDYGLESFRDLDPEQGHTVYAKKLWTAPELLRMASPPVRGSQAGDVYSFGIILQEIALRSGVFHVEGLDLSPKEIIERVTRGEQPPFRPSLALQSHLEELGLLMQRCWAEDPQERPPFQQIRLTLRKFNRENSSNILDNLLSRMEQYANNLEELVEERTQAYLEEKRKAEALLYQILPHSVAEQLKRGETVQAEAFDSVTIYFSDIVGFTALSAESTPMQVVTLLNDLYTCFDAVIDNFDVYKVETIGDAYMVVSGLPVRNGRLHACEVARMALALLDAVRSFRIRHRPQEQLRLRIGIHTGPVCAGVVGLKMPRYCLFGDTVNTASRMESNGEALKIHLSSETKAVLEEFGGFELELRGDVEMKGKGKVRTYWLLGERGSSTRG

For the compound `COC(=O)C1=C(C)C(=O)[C@]2(O)c3ccccc3N(C)[C@]12C`, the Potency entry in experiment [1], in experiment [2], in experiment [3], in experiment [4] and in experiment [5] was “inactive” throughout.
With `C=CCN1C(=O)[C@@]2(CC(C)=C[C@@H](COc3ccccc3)O2)c2ccccc21`, the Potency result in experiment [1], in experiment [2], in experiment [3], in experiment [4] and in experiment [5] was “inactive” in each case.
As for `COC[C@@H](OC(C)=O)[C@H]1OCc2ccccc2[C@H]1C=Cc1ccccc1`, the Potency entry in experiment [1], in experiment [2], in experiment [3], in experiment [4] and in experiment [5] was “inactive” each time.
Regarding `C=C(Br)CO[C@@H]1C=C[C@@H](c2ccccc2)O[C@@H]1COC`, the Potency result in experiment [1], in experiment [2], in experiment [3], in experiment [4] and in experiment [5] was “inactive” each time.
Turning to `CCCCCCC(=O)Cc1cc(OC)c(OC)cc1C=C(C(C)=O)C(=O)OC`, the Potency result in experiment [1], in experiment [2], in experiment [3], in experiment [4] and in experiment [5] was “inactive” in each case.
Take `CC(CCN1CCc2nc(-c3ccccc3)c(-c3ccccc3)cc2C1)=NOC[C@@H](O)COCc1ccco1`: the Potency result in experiment [1], in experiment [2], in experiment [3] and in experiment [5] was “inactive” in each case.
For the compound `C#CCN1C(=O)CC[C@@]23C1=NC(C(=O)OC)=C(C(=O)OC)[C@@H]2N(CC=C(C)C)c1ccccc13`, the Potency entry in experiment [1], in experiment [2], in experiment [3], in experiment [4] and in experiment [5] was “inactive” each time.
With `CC=C[C@@H]1Oc2ccc(OC)cc2N2C(=O)[C@H](C)[C@@H](OCOC)[C@H]12`, the Potency result in experiment [1], in experiment [2], in experiment [3], in experiment [4] and in experiment [5] was “inactive” each time.
In the case of `COCC=CC1=CC2=CC(=O)C(C)(OC(=O)c3cnc4ccccc4n3)C(=O)C2=CN1Cc1ccccc1` (configuration not stated), the Potency entry in experiment [1], in experiment [2], in experiment [3], in experiment [4] and in experiment [5] was “inactive” throughout.
As for `COc1cc2c(cc1OC)[C@@H]1O[C@](CCCCN3C(=O)c4ccccc4C3=O)(C2)Oc2c1c(=O)oc1ccccc21`, the values for the Potency in experiment [1], in experiment [2] and in experiment [3] were 1500 nM (active), 1690 nM (active) and 2390 nM (active), respectively. In addition, the Potency entry in experiment [5] is “inactive”.
On to `COC(=O)N[C@@H](c1ccc(Cl)cc1)C(C(C)=O)C(=O)OC` (some centres not stated), for which the Potency entry in experiment [1], in experiment [2], in experiment [3], in experiment [4] and in experiment [5] was “inactive” throughout.
Consider `COC(=O)CC=C[C@@H](C)[C@@H](C=NO[C@H](C)CN1CCCc2nc(C)c(C)cc21)N[S+](=O)([O-])c1ccc(C)cc1`, for which the Potency result in experiment [1], in experiment [2], in experiment [3], in experiment [4] and in experiment [5] was “inactive” each time.
In the case of `CC(C)=CCN1C(=O)[C@]2(O[C@H](COc3ccccc3)CC3=CCCC32)c2c(Br)cccc21` (some centres not stated), the results for the Potency in experiment [1], in experiment [2] and in experiment [3] were 3780 nM (active), 1900 nM (active) and 1900 nM (active), respectively. The Potency entry in experiment [5] was “inactive”.
In the case of `CCN(CC)CCCN1C=C2C(=O)C(C)(OC(=O)C3CCCC3)C(=O)C=C2C=C1c1ccsc1` (configuration not stated), in experiment [1], the activity, negative = inhibition was -4.1% [at 1.12 µM]. The Potency result in experiment [2], in experiment [3], in experiment [4] and in experiment [5] was “inactive” each time.
As for `CC(=O)C1=C(C)N(Cc2ccco2)C(=O)NC1c1ccccc1` (configuration not stated), the Potency result in experiment [1], in experiment [2], in experiment [3], in experiment [4] and in experiment [5] was “inactive” in each case.
For `CC(=O)C1=CN(CCc2c[nH]c3ccccc23)C(=O)NC1c1ccccc1` (configuration not stated), the Potency entry in experiment [1], in experiment [2], in experiment [3], in experiment [4] and in experiment [5] was “inactive” in each case.
Take `C#CCCCON=C1C[C@@H](O)[C@@H](O)[C@@H]2[C@H]3C(=O)N(C(C)(C)C)C(=O)[C@@H]3CC[C@H]12`: the Potency entry in experiment [1], in experiment [2], in experiment [3], in experiment [4] and in experiment [5] was “inactive” in each case.
As to `C[C@H]1CC[C@H]2C(=O)N[C@H](Cc3ccccc3)C(=O)N2[C@H]1c1ccccc1`, the Potency result in experiment [1], in experiment [2], in experiment [3], in experiment [4] and in experiment [5] was “inactive” throughout.
For the compound `C#CCCCON=C1C[C@@H](O)[C@H](O)[C@H]2[C@@H]3C(=O)N(C4CCCCC4)C(=O)[C@@H]3CC[C@@H]12`, the Potency entry in experiment [1], in experiment [2], in experiment [3], in experiment [4] and in experiment [5] was “inactive” throughout.
As for `CCOC(=O)[C@@]1([C@@H](NC(=O)OC)c2ccccc2)CCCC1=O`, the Potency result in experiment [1], in experiment [2], in experiment [3], in experiment [4] and in experiment [5] was “inactive” in each case.
For the compound `COC[C@@H](OC(C)=O)[C@H]1OCc2ccccc2[C@@H]1C=Cc1ccccc1`, the Potency result in experiment [1], in experiment [2], in experiment [3], in experiment [4] and in experiment [5] was “inactive” each time.
For `CC1(OC(=O)c2cnc3ccccc3n2)C(=O)C=C2C=C(c3ccc(C#N)cc3)OC=C2C1=O` (configuration not stated), the Potency result in experiment [1], in experiment [2], in experiment [3], in experiment [4] and in experiment [5] was “inactive” each time.
Take `O=C1[C@@H]2[C@H]3[C@H](O)[C@H](O)CC(=NOC[C@@H](O)COCc4ccco4)[C@@H]3CC[C@H]2C(=O)N1C1CCCCC1`: the Potency result in experiment [1], in experiment [2], in experiment [3], in experiment [4] and in experiment [5] was “inactive” throughout.
In the case of `COc1cc(O)c(C(=O)C=Cc2ccccc2)c(O)c1`, the Potency entry in experiment [1], in experiment [2], in experiment [3], in experiment [4] and in experiment [5] was “inactive” each time.
On to `COC(=O)C1=C(C)N(Cc2ccccc2)C(=O)NC1c1cccc(C(F)(F)F)c1` (configuration not stated), for which the Potency result in experiment [1], in experiment [2], in experiment [3], in experiment [4] and in experiment [5] was “inactive” in each case.
With `CC(CCN1CCCc2nc(C)c(C)cc21)=NO[C@@H](C)c1cc(-c2c(C)cc(C)cc2C)no1`, the Potency entry in experiment [1], in experiment [2], in experiment [3], in experiment [4] and in experiment [5] was “inactive” each time.
For the compound `CCCCCCCc1cc2ccccc2c2c(C(=O)OC)c(C(=O)OC)c(C(=O)OC)n12`, the Potency entry in experiment [1], in experiment [2], in experiment [3], in experiment [4] and in experiment [5] was “inactive” throughout.
